Screening data as filed in PubChem.
Only some compounds are listed: those with a hit (about 4.6% of all), similar ones and a draw of the others.
TRHR agonist – activates the human TRH receptor; P34981; TRHR cells, calcium flux fluo-8, FDSS agonist mode; hit rate 0.18% among 360,000; AID 493084; activation, % at 2 µM
Target sequence (P34981 whole entry, looked up): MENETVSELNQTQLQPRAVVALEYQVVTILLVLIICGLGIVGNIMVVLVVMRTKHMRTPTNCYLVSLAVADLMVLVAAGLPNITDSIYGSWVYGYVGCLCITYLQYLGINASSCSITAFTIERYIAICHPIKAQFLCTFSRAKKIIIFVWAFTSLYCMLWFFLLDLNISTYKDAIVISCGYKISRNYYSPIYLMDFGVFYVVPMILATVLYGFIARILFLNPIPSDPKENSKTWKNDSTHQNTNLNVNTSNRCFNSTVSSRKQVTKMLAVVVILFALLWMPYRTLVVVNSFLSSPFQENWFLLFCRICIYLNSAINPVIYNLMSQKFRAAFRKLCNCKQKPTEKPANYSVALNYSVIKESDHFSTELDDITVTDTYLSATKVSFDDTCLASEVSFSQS
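Read-out: compound-evoked intracellular calcium rise in TRHR cells, fluo-8 dye, kinetic FDSS fluorescence at 1 s/cycle following a 10-cycle baseline. Cells cultured overnight before dye loading (30 min–1.5 h, RT).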
D1 potentiator – enhances dopamine response at the human D1 receptor; potentiation, % at 10 µM; P21728; hit rate 0.036% among 360,000; AID 504651; HEK293 TREx D1 cells, calcium flux, dopamine EC20 potentiation; in the data active = potentiation above about 30%
D1 ag – activates the human D1 dopamine receptor | P21728 | HEK293 T-REx D1 cells, calcium flux, agonist mode | activation, % at 2 µM | hit rate 1% among 360,000 | AID 504660
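Inducible HEK293 T-REx D1 cells, force-coupled to calcium signalling, were plated at 4000 cells/well with tetracycline and held overnight at 30 C. After no-wash calcium dye loading, compound-evoked calcium rise over 180 s flagged agonists.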
TRHR enhancer – allosteric enhancers of human TRH receptor; P34981; enhancement, % at 2 µM; TRHR cells, fluo-8 calcium fluorescence, EC20 TRH enhancement; hit rate 0.66% among 360,000; in the data active = enhancement above about 30%
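Enhancer read-out: after compound pinning and an initial kinetic agonist-mode read, an EC20 of TRH (10 nM final) was injected and fluo-8 calcium signal (Ex 480/Em 530) followed at 1 s/cycle for 100 cycles in TRHR-expressing cells.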
D1 antagonist – antagonists of human D1 dopamine receptor; HEK293 TREx D1 cells, calcium flux, dopamine EC80; hits give low values; activity change, negative = inhibition, % at 10 µM; hit rate 3.2% among 360,000; in the data active = activity change below about -30%
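Compound effects on dopamine-evoked calcium signalling were measured in tetracycline-induced HEK293 Trex D1 cells. Dopamine at EC80 followed a 180 s compound pre-read, and fluorescence was tracked kinetically for 180 s more.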
Of the large screens only hits and unclear results are named; the others gave an inactive call; ! = not active in a repeat. Rule as the data show it, unless noted: active = activation above about 30%; inactive = the rest.

Clc1ccc(/C=N/Nc2ccccn2)cc1	D1 antagonist -31
COc1cccc(/C=C/C(=O)NNC(=O)c2ccncc2)c1OC	D1 ag 100, D1 antagonist -39
COc1ccccc1NC(=O)CN1CCN(C(=O)C2CCCO2)CC1 (stereo not given)	TRHR enhancer 32
O=C(CCN1CCN(c2ccc(F)cc2)CC1)Nc1ccccc1F	none
Cc1ccc(S(=O)(=O)N(C)c2ccc3sc(C)nc3c2)cc1	TRHR enhancer 37.9
Cc1nn(CCc2nn[nH]n2)c2nc(C(F)(F)F)cc(C(F)(F)F)c12	none
Cc1ccc(-c2nc(Nc3cccc(O)c3)c3ccccc3n2)cc1	D1 antagonist -30
Cc1c2cnn(CC(=O)NCC(C)c3ccccc3)c(=O)c2c(C)n1Cc1cccc(Cl)c1 (stereo not given)	none
CCn1c(Cl)c(C=O)s/c1=N\S(=O)(=O)c1ccccc1	D1 antagonist -38.4
COc1ccc(N(C)S(=O)(=O)c2cccc(C(=O)NCc3ccc(C)cc3)c2)cc1	D1 antagonist -31.8
COC(=O)c1nc2ccc(C)cn2c1F	D1 antagonist -58
O=C(Cc1c[nH]c2ccccc12)N1CCN(S(=O)(=O)c2ccc(Cl)cc2)CC1	D1 antagonist -36
O=C1CCCCN1CCCC(=O)N1CCCC(Nc2ccccc2)C1 (stereo not given)	D1 antagonist -51
CN(C)CCN(Cc1ccco1)C(=O)c1oc2ccccc2c1NC(=O)c1ccccc1	D1 antagonist -42
CC(=O)c1ccccc1OCCOCCOCCOc1ccccc1C(C)=O	none
CN(C)c1ccc(C2C3CCCc4ccccc4C3=NN2C)cc1 (stereo not given)	none
OCCN1CCN(c2nc(NCc3ccco3)c3ccccc3n2)CC1	none
CC(C)(C)NC(=O)C(=O)N/N=C/c1cccs1	none
Cc1ccc(N2CCN(C(=S)Nc3ccc(Cl)cc3)CC2)cc1	none
COc1ccccc1CNc1nc2ccccc2n1CCN1CCCCC1	D1 antagonist -35.3
CN1CCN(c2ccc(NC(=O)c3ccc(-c4ccc(Cl)cc4)o3)cc2)CC1	D1 antagonist -72.1
Nc1nonc1C(=O)NCCNCc1c(OCc2ccccc2F)ccc2ccccc12	D1 antagonist -45
COc1ccccc1-c1nnc(SC/C(O)=C(\C#N)c2nc3ccccc3[nH]2)n1C1CCCCC1	D1 antagonist -34.3
Cc1cc(C)nc(NS(=O)(=O)c2ccc(NC(=O)COc3ccccc3)cc2)n1	none
COc1ccc(NC2=C(C(C)=O)C(c3ccc(OC)c(OC)c3)C(C(C)=O)C(C)(O)C2)cc1 (stereo not given)	D1 antagonist -86
O=C(Nc1ccc(SC(F)F)cc1)c1cc(-c2ccc3c(c2)OCCO3)on1	none
CCOc1ccc(CNC(=O)Cn2c(=O)c3cccn3c3ccc(F)cc32)cc1	none
COc1ccc(-c2nc(-c3ccccc3OC)no2)cc1OC	D1 antagonist -36
COc1ccccc1C(=O)N1CC(=O)Nc2ccc(C)cc2C1c1ccc(F)cc1 (stereo not given)	none
Cc1cc(C)cc(NC(=O)c2sc3nc[nH]c(=O)c3c2C)c1	none
CN1CCN(C(=O)c2ccc(Cl)cc2)CC1	TRHR enhancer 33
O=C(Nc1ccncc1)c1ccc(F)cc1	none
Cc1cccc(N2CCN(C(=O)CCNS(=O)(=O)c3ccc4c(c3)CCN4C(=O)C3CC3)CC2C)c1 (stereo not given)	none
CC(C)(C)NC(=O)CN(Cc1ccco1)C(=O)CCC(=O)Nc1nccs1	D1 antagonist -31
COc1ccc(N2CCN(C(=O)c3ccccc3Br)CC2)c([N+](=O)[O-])c1	D1 ag 37.6, D1 antagonist -48.6
Cc1ccc2nc(SCC(=O)NCC3CCCO3)c(C#N)cc2c1 (stereo not given)	D1 antagonist -32
COc1cccc(-n2c(COc3ccccc3C)nnc2SCC(=O)O)c1	D1 antagonist -32
CSc1nnc(C)c(/C=C/Nc2ccc(Cl)cc2)n1	TRHR agonist 30.7, D1 ag 79.8
O=C(CCc1ccccc1)NCc1ccc2c(c1)CCN2C(=O)c1ccc(Cl)cc1	none
Cc1ccc(C)c(N2CCN(C(=O)Nc3cn(CC(C)C)c(=O)c4ccccc34)CC2)c1	none
Cc1ccc(F)cc1NCC(=O)Nc1ccc(Br)cc1	none
O=C(COCc1cc(-c2ccc(F)cc2)on1)Nc1cc(Cl)ccc1O	D1 antagonist -37
CC12CCC(C(=O)N(c3ccc(Cl)cc3)C1=O)C2(C)C (stereo not given)	none
CS(=O)(=O)N1CCc2cc(S(=O)(=O)NCc3ccccc3Cl)ccc21	D1 antagonist -101
COc1ccc(-n2c3c(c(=O)[nH]c2=O)C(NC(C)=O)(C(F)(F)F)C(=O)N3)cc1 (stereo not given)	D1 antagonist -54.0!
CNC(=S)N/N=C(\C)c1ccc(Cl)c(Cl)c1	none
CN(c1ccc(C(=O)N2CCOCC2)cc1)S(=O)(=O)c1ccc(Cl)cc1	none
Cc1ccc(Nc2nc(NCc3ccco3)c3ccccc3n2)cc1	D1 ag 47, D1 antagonist -66
COC(=O)C1CCN(C(c2cc(OC)c(OC)c(OC)c2)c2sc3nc(C)nn3c2O)CC1 (stereo not given)	TRHR enhancer 31.0
CCCCn1c(N)c(N(CC)C(=O)C2CCCC2)c(=O)[nH]c1=O	TRHR enhancer 36.5
COc1ccc2cc3c(N)c(C(=O)NCc4ccco4)sc3nc2c1	TRHR enhancer 51
Cc1ccc(S(=O)(=O)Nc2ccc(Cl)cc2)cc1NC(=O)c1cc2c(s1)CCCC2	TRHR enhancer 32
Cc1ccc(CSc2ccc(S(=O)(=O)N3CCCC3)cn2)cc1	none
COc1ccc(-n2ccnc(NCCc3ccc(S(N)(=O)=O)cc3)c2=O)cc1Cl	none
COCCn1c(C)cc(O)c(C(c2ccc(OC)cc2)N2CCN(c3ccccc3)CC2)c1=O (stereo not given)	none
O=C(CCSc1ccc(Cl)cc1)c1ccco1	none
O=C(NCCC(=O)N1CCN(c2ncccn2)CC1)c1ccccc1	D1 antagonist -32.5
O=C(CN1CCN(c2ccccc2)CC1)c1ccc2cc[nH]c2c1	D1 antagonist -36.0
CSc1ccc(CCNC(=O)CCc2c(C)nc3c(c(C)nn3-c3ccc(C)c(C)c3)c2C)cc1	none
CCC(C(=O)OC(C)C)c1ccc2ccccc2c1 (stereo not given)	none (no result: D1 antagonist)
CNC(=O)C(=O)NCC1OCCCN1S(=O)(=O)c1ccc(F)cc1C (stereo not given)	D1 antagonist -54.0
COc1ccc(NS(=O)(=O)c2ccc(-c3cnc(C4CC4)o3)cc2)cc1Cl	none
O=C(N/N=C\c1ccc(-c2ccccc2[N+](=O)[O-])o1)C1COc2cc3ccccc3cc2O1 (stereo not given)	none
